Measured values from PubChem BioAssay (NCI).
The panel holds about 83,000 compounds, 20% with a hit somewhere; the sample as a whole holds those more often.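 Single-concentration screen, 48 h exposure, 96-well plates. Endpoint: percent growth. Below 10 = active.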 Calls of active or inactive are those of the source.

Assays:
Test in all cases: NCI-60 one-dose screen, 48 h (100 = growth as untreated, 0 = no growth, -100 = all killed)
Details in all cases: 10 µM unless noted
HCT-15 colon = system: HCT-15 colon
HT29 colon = system: HT29 colon
SNB-75 CNS = system: SNB-75 CNS
SNB-19 CNS = system: SNB-19 CNS
U251 CNS = system: U251 CNS
PC-3 prostate = system: PC-3 prostate
SK-MEL-5 melanoma = system: SK-MEL-5 melanoma
UACC-62 melanoma = system: UACC-62 melanoma
LOX IMVI melanoma = system: LOX IMVI melanoma
SK-MEL-28 melanoma = system: SK-MEL-28 melanoma
EKVX NSCLC = system: EKVX NSCLC
SN12C renal = system: SN12C renal
UO-31 renal = system: UO-31 renal
TK-10 renal = system: TK-10 renal
ACHN renal = system: ACHN renal
CAKI-1 renal = system: CAKI-1 renal
A498 renal = system: A498 renal
CCRF-CEM leukemia = system: CCRF-CEM leukemia
MOLT-4 leukemia = system: MOLT-4 leukemia
SK-MEL-2 melanoma = system: SK-MEL-2 melanoma

Measured: growth

COc1cccc(-c2nn(-c3ccccc3)cc2-c2ccnc(N3CCOCC3)c2)c1
inactive: HCT-15 colon 85.9% | HT29 colon 86.7% | SNB-75 CNS 97.2% | SNB-19 CNS 99.9% | U251 CNS 96.2% | PC-3 prostate 70.2% | SK-MEL-5 melanoma 80.4% | UACC-62 melanoma 71.8% | LOX IMVI melanoma 89.7% | SK-MEL-28 melanoma 108% | EKVX NSCLC 82.2% | SN12C renal 98% | UO-31 renal 66.2% | TK-10 renal 92% | ACHN renal 84.3% | CAKI-1 renal 81.4% | A498 renal 71.7% | CCRF-CEM leukemia 97.8% | MOLT-4 leukemia 59.2%

CN1CCN(c2ccc(-c3cnc4c(-c5csc6ccccc56)cnn4c3)cc2)CC1
inactive: SNB-19 CNS 13.3% | EKVX NSCLC 22% | CCRF-CEM leukemia 16.8% | MOLT-4 leukemia 16.2%
active: HCT-15 colon -4.7% | HT29 colon -40.4% | SNB-75 CNS -54.4% | U251 CNS -87.3% | PC-3 prostate -12.4% | SK-MEL-5 melanoma -100% | UACC-62 melanoma -2.26% | LOX IMVI melanoma -91.2% | SK-MEL-28 melanoma -7.59% | SN12C renal 0.637% | UO-31 renal -89.4% | TK-10 renal -18.7% | ACHN renal -82.4% | CAKI-1 renal -13.9% | A498 renal -55.5%

COc1cccc2c(=O)c3c(sc12)c(NCCCN)nc1ccccc13
active: HT29 colon -29.3% | LOX IMVI melanoma -81.7% | MOLT-4 leukemia 8.43%
inactive: HCT-15 colon 28.9% | SNB-75 CNS 58.2% | SNB-19 CNS 51% | U251 CNS 39.5% | PC-3 prostate 55.9% | SK-MEL-5 melanoma 85.9% | UACC-62 melanoma 88.3% | SK-MEL-28 melanoma 91.4% | EKVX NSCLC 63.6% | SN12C renal 48.4% | UO-31 renal 27.7% | TK-10 renal 65.6% | ACHN renal 29.4% | CAKI-1 renal 27.5% | A498 renal 25.2% | CCRF-CEM leukemia 14.7%

COc1cc(C(=O)c2cnc(-c3cccc4[nH]ccc34)[nH]2)cc(OC)c1OC
inactive: HCT-15 colon 17.8% | SNB-75 CNS 30.5% | SNB-19 CNS 40.3% | U251 CNS 20.2% | PC-3 prostate 22.4% | UACC-62 melanoma 39.3% | LOX IMVI melanoma 28.1% | SK-MEL-28 melanoma 55.1% | EKVX NSCLC 42.4% | SN12C renal 31.1% | UO-31 renal 26.7% | TK-10 renal 63.4% | ACHN renal 30.2% | CAKI-1 renal 16.7% | CCRF-CEM leukemia 10.3% | MOLT-4 leukemia 14.2%
active: HT29 colon 7.58% | SK-MEL-5 melanoma -23.6% | A498 renal -15.9%

COc1cc(OCc2cccc(-c3ccc(C(O)c4nccs4)cc3)c2C)cc(OC)c1CNCCNC(C)=O (centres undefined)
inactive: HCT-15 colon 97.7% | HT29 colon 92.9% | SNB-75 CNS 85% | SNB-19 CNS 94.9% | U251 CNS 91.1% | PC-3 prostate 90.2% | SK-MEL-5 melanoma 91.8% | UACC-62 melanoma 90% | LOX IMVI melanoma 94.8% | SK-MEL-28 melanoma 94.8% | SK-MEL-2 melanoma 122% | EKVX NSCLC 97% | SN12C renal 98.1% | UO-31 renal 89% | TK-10 renal 98.9% | CAKI-1 renal 93.7% | A498 renal 88.2% | CCRF-CEM leukemia 91.9% | MOLT-4 leukemia 94.9%

CCc1cccc2c3c(sc12)C(c1ccc(F)cc1)C(C#N)=C(N)O3 (centres undefined)
active: A498 renal 7.3%
inactive: HCT-15 colon 14.5% | HT29 colon 12.7% | SNB-75 CNS 24.1% | SNB-19 CNS 39.8% | U251 CNS 29.2% | PC-3 prostate 20.4% | SK-MEL-5 melanoma 27.4% | UACC-62 melanoma 39% | LOX IMVI melanoma 14.6% | SK-MEL-28 melanoma 60.5% | EKVX NSCLC 51% | SN12C renal 32.7% | UO-31 renal 48.9% | TK-10 renal 77.8% | ACHN renal 30.1% | CAKI-1 renal 14.5% | CCRF-CEM leukemia 15.1% | MOLT-4 leukemia 17.3%

COc1c(N2CC3CCCN(C(C)=O)C3C2)c(F)cc2c(=O)c(C(=O)N[C@H]3C(O)[C@@H](O)C(CO)O[C@H]3O)cn(C3CC3)c12 (some centres undefined)
inactive: HCT-15 colon 98.5% | HT29 colon 105% | SNB-75 CNS 100% | SNB-19 CNS 99.4% | U251 CNS 102% | PC-3 prostate 108% | SK-MEL-5 melanoma 101% | UACC-62 melanoma 101% | LOX IMVI melanoma 87.1% | SK-MEL-28 melanoma 112% | SK-MEL-2 melanoma 111% | EKVX NSCLC 103% | SN12C renal 98.9% | UO-31 renal 92.2% | TK-10 renal 105% | CAKI-1 renal 101% | A498 renal 103% | CCRF-CEM leukemia 105% | MOLT-4 leukemia 116%

Cc1cccc2c(=O)c3c(sc12)c(NCc1ccccc1)nc1ccccc13
inactive: HCT-15 colon 64.3% | HT29 colon 83.4% | SNB-75 CNS 96.1% | SNB-19 CNS 107% | U251 CNS 101% | PC-3 prostate 89.1% | SK-MEL-5 melanoma 94.5% | UACC-62 melanoma 74.3% | LOX IMVI melanoma 93.6% | SK-MEL-28 melanoma 116% | EKVX NSCLC 89.7% | SN12C renal 93.6% | UO-31 renal 66.5% | TK-10 renal 105% | ACHN renal 90.9% | CAKI-1 renal 76.4% | A498 renal 72.4% | CCRF-CEM leukemia 100% | MOLT-4 leukemia 92.1%

COc1ccc(OC)c(/C=C2\Oc3cc(OCCN4CCC(Cc5ccccc5)CC4)ccc3C2=O)c1
inactive: HCT-15 colon 24.3% | HT29 colon 21.4% | SNB-75 CNS 72.6% | SNB-19 CNS 98.8% | U251 CNS 81.2% | PC-3 prostate 78% | SK-MEL-5 melanoma 75.2% | UACC-62 melanoma 92.8% | LOX IMVI melanoma 56.1% | SK-MEL-28 melanoma 89.5% | SK-MEL-2 melanoma 105% | EKVX NSCLC 75.6% | SN12C renal 80.8% | UO-31 renal 53.8% | TK-10 renal 97.7% | CAKI-1 renal 61.4% | A498 renal 88.6% | CCRF-CEM leukemia 75.6% | MOLT-4 leukemia 62.4%

O=C(/C=C/c1sc(Cl)nc1Cl)c1ccccc1
active: LOX IMVI melanoma 3.61%
inactive: HCT-15 colon 30.4% | HT29 colon 88.6% | SNB-75 CNS 86.5% | SNB-19 CNS 96% | U251 CNS 69.9% | PC-3 prostate 84.8% | SK-MEL-5 melanoma 102% | UACC-62 melanoma 93.5% | SK-MEL-28 melanoma 95.4% | EKVX NSCLC 101% | SN12C renal 44.8% | UO-31 renal 90.7% | TK-10 renal 111% | ACHN renal 46.9% | CAKI-1 renal 93.1% | A498 renal 100% | CCRF-CEM leukemia 34.9% | MOLT-4 leukemia 32.3%

CCCCCCNC(=O)Oc1ccc(/C(=C(\C)c2ccc(Cl)cc2)c2ccc(OCCN3CCCCC3)cc2)cc1
inactive: SNB-75 CNS 59.5% | SNB-19 CNS 68% | U251 CNS 34.7% | PC-3 prostate 29.6% | SK-MEL-5 melanoma 25% | UACC-62 melanoma 54.5% | SK-MEL-28 melanoma 29.4% | EKVX NSCLC 52.8% | SN12C renal 55.9% | UO-31 renal 32.6% | TK-10 renal 89.6% | ACHN renal 76.3% | CAKI-1 renal 63.8% | A498 renal 76.1% | CCRF-CEM leukemia 34% | MOLT-4 leukemia 10.9%
active: HCT-15 colon 8.87% | HT29 colon -10.1% | LOX IMVI melanoma 3.75%

COc1ccc(-c2[nH]ncc2-c2cc3c(c(OC)c2)OCC(=O)N3)cc1
inactive: HCT-15 colon 23.7% | HT29 colon 37.2% | SNB-19 CNS 24.7% | U251 CNS 11.3% | PC-3 prostate 17.6% | SK-MEL-5 melanoma 11.9% | UACC-62 melanoma 25.3% | LOX IMVI melanoma 41.7% | SK-MEL-28 melanoma 57.6% | EKVX NSCLC 38.7% | SN12C renal 35.8% | UO-31 renal 36.4% | CAKI-1 renal 26% | CCRF-CEM leukemia 23.2% | MOLT-4 leukemia 31.9%
active: SNB-75 CNS -20.2% | SK-MEL-2 melanoma 9.07% | TK-10 renal 1.85% | A498 renal -21%

Cc1nn(-c2ccccc2)c(-n2ccnc2)c1/C=N/Nc1nc(-c2ccc(Cl)c(Cl)c2)cs1
inactive: HCT-15 colon 23.8% | HT29 colon 17.1% | SNB-19 CNS 46% | U251 CNS 53.1% | PC-3 prostate 28.8% | SK-MEL-5 melanoma 26.5% | UACC-62 melanoma 71.4% | LOX IMVI melanoma 20.1% | SK-MEL-28 melanoma 58.1% | SK-MEL-2 melanoma 83.7% | EKVX NSCLC 30.8% | SN12C renal 31.3% | UO-31 renal 49.6% | CAKI-1 renal 24.9% | A498 renal 43.5% | CCRF-CEM leukemia 26.1% | MOLT-4 leukemia 32.3%
active: SNB-75 CNS -2.39% | TK-10 renal 2.74%

CCC(=O)Nc1ccc(-c2nc(-c3cccc(OC)c3)c(-c3ccnc(Br)c3)[nH]2)cc1
inactive: HCT-15 colon 21.5% | HT29 colon 54.7% | SNB-75 CNS 15.9% | SNB-19 CNS 67.8% | U251 CNS 53.4% | PC-3 prostate 39.4% | SK-MEL-5 melanoma 47.8% | UACC-62 melanoma 48.8% | LOX IMVI melanoma 43.3% | SK-MEL-28 melanoma 66% | EKVX NSCLC 64.6% | SN12C renal 68.3% | UO-31 renal 53.9% | TK-10 renal 90.4% | ACHN renal 60.3% | CAKI-1 renal 57.1% | A498 renal 50.5% | CCRF-CEM leukemia 37.1% | MOLT-4 leukemia 44.6%

CCCCCCCCCCCCCCCCCCOc1ccccc1CCCOP(=O)(O)OCC[N+](C)(C)C
active: PC-3 prostate 0.281% | TK-10 renal 1.65%
inactive: HCT-15 colon 51.3% | HT29 colon 12.7% | SNB-75 CNS 83.3% | SNB-19 CNS 33.7% | U251 CNS 39.4% | SK-MEL-5 melanoma 80.9% | UACC-62 melanoma 55.7% | LOX IMVI melanoma 58.1% | SK-MEL-28 melanoma 93.1% | SK-MEL-2 melanoma 102% | EKVX NSCLC 74.1% | SN12C renal 60.9% | UO-31 renal 68.5% | CAKI-1 renal 43.4% | A498 renal 54.1% | CCRF-CEM leukemia 34% | MOLT-4 leukemia 33.7%

Cc1nc(/N=C(\N)NC(=O)Nc2ccccc2Cl)sc1C
inactive: HCT-15 colon 30.1% | HT29 colon 18% | SNB-19 CNS 44.2% | U251 CNS 29.2% | PC-3 prostate 33.1% | SK-MEL-5 melanoma 32.6% | UACC-62 melanoma 45.7% | LOX IMVI melanoma 43.3% | SK-MEL-28 melanoma 63.2% | EKVX NSCLC 48.7% | SN12C renal 42.7% | UO-31 renal 58.1% | TK-10 renal 70.7% | ACHN renal 52.3% | CAKI-1 renal 30.9% | CCRF-CEM leukemia 16.4% | MOLT-4 leukemia 43.6%
active: SNB-75 CNS -29.2% | A498 renal -15.9%
